Measured values taken from PubChem BioAssay (Tox21).
Records with an inconclusive call do not appear. Active and inactive are the calls of the source. Unless noted, calls come from the whole dose curve; as a rule, active = well fitted curve in the direction sought with a large enough effect in the repeat runs; inconclusive = weak or mixed curves; inactive = no such curve, though single readings can be large; an effect the other way counts as inactive or inconclusive.

Tests used:
[1] = qHTS assay to identify small molecule agonists of the RXR signaling pathway - cell viability counter screen (AID 1159529);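 note: HEK 293T cells carrying an RXR-alpha UAS beta-lactamase reporter; series mostly up to about 77 µM; nearly all actives have a fitted effect of over 50% in size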
Procedure, shortened: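 Same-well viability check after the LiveBLAzer FRET read: CellTiter-Glo added, luminescence measured after 30 min at room temperature. Reporter HEK 293T cells had been treated with compounds for 16 hr following a 5 hr preincubation.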

[2] = qHTS assay to identify small molecule antagonists of the retinoid acid receptor (RAR) signaling pathway - cell viability counter screen (AID 1159551); note: nearly all actives have a fitted effect of over 35% in size
Procedure, shortened: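 Viability of C3RL4 cells is quantified from ATP by luminescence after 6 h treatment at 37 C with compounds and 1 uM retinol.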

[3] = qHTS assay to identify small molecule antagonists of the retinoic acid receptor (RAR) signaling pathway (AID 1159552; note: nearly all actives have a fitted effect of over 50% in size)
Procedure, shortened: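 Readout: luciferase luminescence, 30 min post-reagent at RT. Setup: C3RL4 RARE reporter cells, compounds plus retinol 1 uM final, 6 hr incubation at 37 C and 5% CO2.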

[4] = qHTS assay to identify small molecule agonists of the retinoic acid receptor (RAR) signaling pathway (AID 1159553)
Procedure, shortened: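 Compounds dissolved in DMSO were pinned onto C3RL4 cells seeded the previous day, and plates were held 6 hr at 37 C. RARE-driven luciferase output was then read by luminescence.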

[5] = qHTS assay to identify small molecule antagonists of the estrogen related receptor (ERR) signaling pathway from Tox21 library - cell viability counter screen (AID 1224834); note: nearly all actives have a fitted effect of over 30% in size
Procedure, shortened: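 In this quantitative HTS format, ERR cells receive compounds in DMSO and are incubated for 17.5 h at 37 C. Live-cell protease activity is then detected with CellTiter-Fluor.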

[6] = molecular target: Luciferin 4-monooxygenase (Photinus pyralis) (UniProt P08659); test: qHTS assay to identify small molecule inhibitors of firefly luciferase (AID 1224835); note: series mostly up to about 120 µM; nearly all actives have a fitted effect of over 25% in size
Sequence of Luciferin 4-monooxygenase (Photinus pyralis) (P08659 whole entry, looked up): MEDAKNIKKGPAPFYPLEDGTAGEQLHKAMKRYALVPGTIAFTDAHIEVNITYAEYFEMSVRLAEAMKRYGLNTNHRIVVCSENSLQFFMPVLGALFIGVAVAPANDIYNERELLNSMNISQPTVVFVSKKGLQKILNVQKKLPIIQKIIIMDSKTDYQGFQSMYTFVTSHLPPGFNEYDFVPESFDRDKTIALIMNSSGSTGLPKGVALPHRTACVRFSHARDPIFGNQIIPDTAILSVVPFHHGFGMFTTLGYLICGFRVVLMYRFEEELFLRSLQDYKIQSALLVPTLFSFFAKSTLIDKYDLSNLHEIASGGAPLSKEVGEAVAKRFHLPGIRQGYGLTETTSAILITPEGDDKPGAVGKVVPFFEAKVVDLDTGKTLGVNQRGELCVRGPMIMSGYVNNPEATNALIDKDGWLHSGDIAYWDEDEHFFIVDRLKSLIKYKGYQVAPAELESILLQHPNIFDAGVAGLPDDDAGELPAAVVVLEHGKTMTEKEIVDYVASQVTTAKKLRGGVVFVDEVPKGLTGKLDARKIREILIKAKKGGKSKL
Procedure, shortened: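 Inhibition of purified Photinus luciferase is measured by luminescence. Substrate levels (D-luciferin, ATP) sit at their KM values. Each compound is tested in a concentration series.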

[7] = qHTS assay to identify small molecule agonists of the constitutive androstane receptor (CAR) signaling pathway - cell viability counter screen (AID 1224836); note: series mostly up to about 92 µM; nearly all actives have a fitted effect of over 45% in size
Procedure, shortened: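 Compound titrations (15 concentrations) went onto HepG2-CYP2B6-hCAR cells 4 h after seeding, alongside PK11195 at a final 0.75 uM; a 23 h, 37 C/5% CO2 incubation preceded CellTiter-Fluor viability measurement.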

[8] = qHTS assay to identify small molecule antagonists of the constitutive androstane receptor (CAR) signaling pathway - cell viability counter screen (AID 1224837); note: series mostly up to about 92 µM; nearly all actives have a fitted effect of over 45% in size
Procedure, shortened: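 In quantitative HTS format, compounds at 15 concentrations were applied to HepG2 cells double-transfected with hCAR and CYP2B6-2.2kb under 50 nM CITCO stimulation; live-cell protease activity was read after 23 hr via CellTiter-Fluor.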

[9] = molecular target: Nuclear receptor subfamily 1 group I member 3 (Homo sapiens) (UniProt Q14994); test: qHTS assay to identify small molecule agonists of the constitutive androstane receptor (CAR) signaling pathway (AID 1224839);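 note: HepG2 cells stably carrying human CAR and a CYP2B6 luciferase reporter; series mostly up to about 92 µM; nearly all actives have a fitted effect of over 15% in size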
Sequence of Nuclear receptor subfamily 1 group I member 3 (Homo sapiens) (Q14994 whole entry, looked up): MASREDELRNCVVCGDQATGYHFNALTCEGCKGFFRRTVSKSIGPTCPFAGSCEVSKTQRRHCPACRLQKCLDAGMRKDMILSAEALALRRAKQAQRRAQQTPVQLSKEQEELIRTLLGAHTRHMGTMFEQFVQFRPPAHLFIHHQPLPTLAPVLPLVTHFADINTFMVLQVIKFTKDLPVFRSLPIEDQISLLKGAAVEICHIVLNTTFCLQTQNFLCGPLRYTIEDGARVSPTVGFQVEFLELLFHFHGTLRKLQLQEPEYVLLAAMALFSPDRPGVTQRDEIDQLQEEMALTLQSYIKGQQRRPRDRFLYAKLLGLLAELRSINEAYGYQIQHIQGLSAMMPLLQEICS
Procedure, shortened: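 In this screen, CAR-driven CYP2B6 promoter activity is measured by luminescence in HepG2-CYP2B6-hCAR cells after 24 h with test compounds and 0.75 uM PK11195 (final concentration).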

[10] = qHTS assay to identify small molecule antagonists of the estrogen related receptor signaling pathway with the pleiotropic PPARgamma coactivator (PGC) from Tox21 10K library - cell viability counter screen (AID 1224840; active = well fitted cell-killing curve with a large enough effect in the repeat runs, not every such curve was filed as active; note: nearly all actives have a fitted effect of over 40% in size)
Procedure, shortened: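 Viability counter screen, PGC/ERR cells: 17.5 h compound exposure at 37 C, CellTiter-Fluor fluorescence endpoint.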

[11] = qHTS assay to identify small molecule antagonists of the estrogen related receptor signaling pathway with the pleiotropic PPARgamma coactivator (PGC) from Tox21 10K library (AID 1224841; call rule not given here; note: series mostly up to about 92 µM; actives are mostly falling curves and most rising ones were filed inactive; nearly all actives have a fitted effect of over 50% in size)
Procedure, shortened: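 In the PGC/ERR line, DMSO solutions of test chemicals are pin-delivered to 2,000 cells/well six hours after dispensing. Following eighteen hours' incubation, One-Glo reagent is added and luminescence recorded.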

[12] = qHTS assay to identify small molecule agonists of the estrogen related receptor signaling pathway with the pleiotropic PPARgamma coactivator (PGC) from Tox21 10K library (AID 1224842); note: nearly all actives have a fitted effect of over 15% in size
Procedure, shortened: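 Luminescence from One-Glo (30 min, room temperature) measured after PGC/ERR cells had 18 h at 37 C with pinned compound (23 nL in DMSO). Cells had been seeded at 2,000 per well and pre-incubated 6 h.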

[13] = molecular target: Thyrotropin receptor (Homo sapiens) (UniProt P16473); test: qHTS assay to identify small molecule agonists of the thyroid stimulating hormone receptor (TSHR) signaling pathway (AID 1224843; calls by dose curve; note: nearly all actives have a fitted effect of over 45% in size)
Sequence of Thyrotropin receptor (Homo sapiens) (P16473 whole entry, looked up): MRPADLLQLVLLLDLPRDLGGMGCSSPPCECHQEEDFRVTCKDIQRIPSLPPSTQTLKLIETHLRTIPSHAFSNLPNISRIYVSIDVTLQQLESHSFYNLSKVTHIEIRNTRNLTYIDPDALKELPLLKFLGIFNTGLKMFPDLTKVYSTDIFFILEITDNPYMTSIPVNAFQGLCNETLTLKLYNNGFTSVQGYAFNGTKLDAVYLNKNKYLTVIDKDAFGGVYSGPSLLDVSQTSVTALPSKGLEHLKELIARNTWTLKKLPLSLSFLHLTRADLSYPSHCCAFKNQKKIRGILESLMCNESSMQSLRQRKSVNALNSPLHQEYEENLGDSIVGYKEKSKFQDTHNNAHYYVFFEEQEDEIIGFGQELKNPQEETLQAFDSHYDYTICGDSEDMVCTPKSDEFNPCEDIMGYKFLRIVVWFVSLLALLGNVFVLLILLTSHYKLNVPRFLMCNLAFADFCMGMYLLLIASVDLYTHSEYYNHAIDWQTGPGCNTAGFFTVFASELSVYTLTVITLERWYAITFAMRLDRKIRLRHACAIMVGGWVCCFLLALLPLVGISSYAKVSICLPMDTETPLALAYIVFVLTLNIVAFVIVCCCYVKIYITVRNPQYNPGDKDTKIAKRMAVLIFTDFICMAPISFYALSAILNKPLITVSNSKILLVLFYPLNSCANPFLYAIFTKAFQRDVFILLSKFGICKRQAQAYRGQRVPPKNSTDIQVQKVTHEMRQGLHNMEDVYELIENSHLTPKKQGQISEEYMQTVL
Procedure, shortened: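 A cell-based cAMP HTRF format was run in TSHR-transfected HEK293 cells, 800 per well. Treatment: 30 min, room temperature. Detection: 1 h with labelled cAMP and anti-cAMP cryptate. Concentration-response over 15 points, three replicates.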

[14] = molecular target: Nuclear receptor subfamily 1 group I member 3 (Homo sapiens) (UniProt Q14994); test: qHTS assay to identify small molecule antagonists of the constitutive androstane receptor (CAR) signaling pathway (AID 1224838); note: nearly all actives have a fitted effect of over 40% in size
Procedure, shortened: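 CITCO-stimulated (50 nM final) HepG2 cells stably transfected with hCAR and CYP2B6-2.2kb luciferase were exposed to compounds at 15 concentrations for 24 h at 37 C/5% CO2. A luciferase reagent was added and luminescence recorded after 30 min.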

Measured: Potency

CCC(C)(C#N)N=NC(C)(C#N)CC (centres undefined)
inactive: [1] | [2] | [3] | [4] | [5] | [6] | [7] | [8] | [9] | [10] | [11] | [12] | [13]

CNC(=O)O/N=C(/CSC)C(C)(C)C
inactive: [1] | [2] | [3] | [4] | [5] | [6] | [7] | [8] | [14] | [13]

COc1ccc2c(C(=O)c3ccc(Cl)cc3)c(C)n(CC(=O)O)c2c1
inactive: [1] | [2] | [3] | [4] | [5] | [6] | [7] | [8] | [9]

CC[C@H](N)c1ccccc1
inactive: [1] | [2] | [3] | [4] | [5] | [6] | [7] | [8] | [9] | [10] | [13]

N#CN
inactive: [1] | [2] | [3] | [4] | [5] | [6] | [7] | [8] | [9] | [10]

OCC(Cl)CCl (centres undefined)
inactive: [1] | [2] | [3] | [4] | [5] | [6] | [7] | [8] | [10]

CCCCCCCCSC(=O)Oc1cc(Cl)nnc1-c1ccccc1
inactive: [1] | [2] | [3] | [4] | [5] | [6] | [7] | [8] | [10]

CC(C)N(Cc1ccccc1)C(=O)C(C)(C)C
inactive: [1] | [2] | [3] | [4] | [5] | [6] | [7] | [8] | [14] | [10] | [13]

CCN[C@@H](C)Cc1ccccc1
inactive: [1] | [2] | [3] | [4] | [5] | [6] | [7] | [8] | [10] | [11] | [12] | [13]
